Screens from PubChem.
Shown are actives, neighbours in structure and some others; about 7.6% of the full set was active somewhere.
BRCA1 expr act: activators of BRCA1 expression; MCF7-BRCA1-FFLuc reporter, luminescence, 48 h; response scale: scaled: vehicle 0%, 10 µM genistein 100%; Potency, µM (highest dose often 46.1 µM), hits mostly activators; actives 1.1% (n = 380,000); AID 624202; further: nearly all actives have a fitted effect of over 80% in size
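Quantitative HTS in MCF7 cells stably reporting BRCA1 expression via firefly luciferase. Compound treatment lasts 48 h at 37 °C in phenol-red free MEM. Activation is expressed relative to genistein at 10 microM and DMSO.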
Gal4-VP16 FLuc: inhibits Gal4-VP16 luciferase reporter, ROR gamma counter-screen; Drosophila S2 Gal4-VP16 UAS-luciferase, luminescence, 20 h; Potency, µM (highest dose often 53.6 µM), most hits filed as inhibitors; actives 3.5% (n = 310,000); AID 2546;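 further: Gal4-VP16 expression switched on by copper sulfate through the metallothionein promoter; nearly all actives have a fitted effect of over 50% in size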
Giardia kill: Giardia lamblia killing; activity change, % at 7.66 µM, hits read low; actives 0.15% (n = 340,000); Giardia lamblia trophozoite viability; AID 540267; in the data active means activity change below about -80%; inconclusive means between about -30% and that limit;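 further: parasites exposed to compound for two days anaerobically before the ATP read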
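Giardia trophozoites, 100 cells per well, were exposed to compounds for 48 hrs at 37 deg C under anaerobic conditions; viability was then read as ATP content by bioluminescence after 15-30 min at room temperature.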
p53 reactivation: re-activators of mutant p53; H1299 p53-A138V BP100-luciferase reporter, luminescence, 24 h; Potency, µM (doses to about 92.2 µM), usual class: activators; actives 0.063% (n = 320,000); further: nearly all actives have a fitted effect of over 45% in size
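H1299 (p53-null), stable ts p53-A138V + BP100-Luc; 1000 cells/well, Opti-MEM/10% FBS; cpd 4 pt, 1:5; 24 h, 37 deg C, 5% CO2; detection reagent 10 min RT; luminescence.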
RORg inh: inhibitors of mouse ROR gamma transcriptional activity. P51450. Drosophila S2 Gal4-RORgamma UAS-luciferase reporter, 20 h. Potency, µM (highest dose often 53.6 µM), usual class: inhibitors. actives 5.4% (n = 310,000); further: nearly all actives have a fitted effect of over 60% in size
Target sequence (P51450 whole entry, looked up, the tested form may be a part): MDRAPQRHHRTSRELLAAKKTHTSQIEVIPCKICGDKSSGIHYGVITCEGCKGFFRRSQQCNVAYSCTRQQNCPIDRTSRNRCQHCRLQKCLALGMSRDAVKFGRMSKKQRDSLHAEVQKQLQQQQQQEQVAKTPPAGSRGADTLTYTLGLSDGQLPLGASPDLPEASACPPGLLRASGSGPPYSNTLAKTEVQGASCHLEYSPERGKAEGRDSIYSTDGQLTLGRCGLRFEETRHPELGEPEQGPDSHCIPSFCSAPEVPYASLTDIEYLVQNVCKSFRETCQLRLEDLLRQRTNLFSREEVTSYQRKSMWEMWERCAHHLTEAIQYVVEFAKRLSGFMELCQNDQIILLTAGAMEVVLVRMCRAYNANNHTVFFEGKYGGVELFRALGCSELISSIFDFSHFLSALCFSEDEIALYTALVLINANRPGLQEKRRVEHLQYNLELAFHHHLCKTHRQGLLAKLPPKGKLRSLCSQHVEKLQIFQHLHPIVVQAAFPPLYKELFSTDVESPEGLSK
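Schneider cells (Drosophila), stable Gal4 DBD–ROR gamma + UAS-luc; 1 hr cmpd preincubation; Cu2+ induction 700 uM final; 20 hr ambient; luminescence.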
ELG1 repair inh: blocks ELG1-dependent DNA repair in HEK293T cells. HEK293T ELG1-luciferase reporter, luminescence, 16 h; DNA damage induced by 5-fluorouridine. Potency, µM (series often up to 46.1 µM), most hits filed as inhibitors. actives 2.3% (n = 330,000). AID 504467; further: nearly all actives have a fitted effect of over 55% in size
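Quantitative HTS, concentration-response format. 2,000 cells/well co-treated with 5-fluorouridine and compound, 16 hr in 5% CO2 at 37 °C; ONE-Glo luminescence read after 30 min.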
Of the large screens only hits and unclear results are named; the others gave an inactive call; ! = not active in a repeat. Unless noted, the call rests on the fitted dose curve; in most records, active means well fitted curve in the direction sought with a large enough effect; inconclusive means small, poorly fitted or top-dose-only effect, or another doubt; inactive means no such curve, though single readings can be large; an effect the other way counts as inactive or inconclusive.

CCCc1nc2oc3c(NCC4CCCO4)ncnc3c2c2c1COC(C)(C)C2 (configuration not stated)	none
C/C(=N\NC(N)=O)c1ccc(Cl)s1	none
O=C(N/N=C/c1cccc(O)c1)c1ccc2c(c1)OCCO2	Gal4-VP16 FLuc 6.3µM, Giardia kill inconclusive, p53 reactivation inconclusive, RORg inh 3.2µM, ELG1 repair inh inconclusive
OCC1OC(Oc2cccc3cccnc23)C(O)C(O)C1O (configuration not stated)	none (no result: BRCA1 expr act, Giardia kill, p53 reactivation, ELG1 repair inh)
COc1ccc(N(C)S(=O)(=O)c2cccc(C(=O)Nc3ccc4c(c3)OCCO4)c2)cc1	ELG1 repair inh inconclusive
COc1ccc(C(=O)NC(=S)N2CCN(C)CC2)cc1Br	Gal4-VP16 FLuc 2.82µM, RORg inh 0.447µM
COc1ccc2c(c1)Cc1sc(NC(=O)c3cccs3)nc1-2	BRCA1 expr act inconclusive, Gal4-VP16 FLuc inconclusive, p53 reactivation inconclusive, RORg inh 7.9µM, ELG1 repair inh inconclusive
Cn1c(C2CCCN2C(=O)OC(C)(C)C)n[nH]c1=S (configuration not stated)	none
O=C(CN1C(=O)c2ccccc2S1(=O)=O)c1ccc(F)cc1	Gal4-VP16 FLuc 5.01µM, RORg inh 7.94µM
COC(=O)c1ccc(C(NC(=O)OCc2ccccc2)/C(F)=C/[C@@H](C)C(=O)Nc2ccc(OC)cc2)cc1 (some centres not stated)	Gal4-VP16 FLuc inconclusive, RORg inh 20µM (no result: BRCA1 expr act, Giardia kill, p53 reactivation, ELG1 repair inh)
Cc1ccc(C(=O)O/N=C(\N)c2cccnc2)cc1[N+](=O)[O-]	BRCA1 expr act 11.2µM, p53 reactivation inconclusive, ELG1 repair inh inconclusive
c1ccc(-c2noc(C34CC5CC(CC(C5)C3)C4)n2)nc1	BRCA1 expr act 3.5µM, p53 reactivation inconclusive, ELG1 repair inh inconclusive
COc1ccc(-c2c(-c3ccc(O)cc3O)n[nH]c2C)cc1OC	ELG1 repair inh inconclusive
COc1cccc(Nc2ncc3ncc(=O)n(C[C@H]4CCCO4)c3n2)c1	Gal4-VP16 FLuc 11µM (no result: BRCA1 expr act, Giardia kill, p53 reactivation, ELG1 repair inh)
OCCCc1nc2ccccc2n1CCc1ccccc1	none
Cn1cc(/C=N/NC(=O)c2cccc([N+](=O)[O-])c2)c2ccccc21	Gal4-VP16 FLuc inconclusive, RORg inh 0.5µM, ELG1 repair inh inconclusive
CC(C)(C)CN1CCN(Cc2cc3ccccc3[nH]2)CC1CCO (configuration not stated)	none
CCN(CC)C(=O)CSc1nc(C)cc(-c2cccs2)c1C#N	RORg inh 10µM
COc1cc(NC(=O)c2cc3nc(-c4ccccc4)cc(-c4ccccc4)n3n2)cc(OC)c1OC	ELG1 repair inh 10µM
O=C(CC12CC3CC(C1)CC(CC(=O)NC1=NCCS1)(C3)C2)NC1=NCCS1	RORg inh inconclusive
FC(F)(F)c1ccc(NC(=S)NC2CCCCC2)cc1	Gal4-VP16 FLuc inconclusive, RORg inh 4.5µM
CC(=O)c1ccc(/C=C/c2nc3ccccc3n2C)o1	BRCA1 expr act inconclusive, Gal4-VP16 FLuc inconclusive, RORg inh 10µM, ELG1 repair inh inconclusive
O=C(O)c1ccc2nc(-c3ccco3)c(-c3ccco3)nc2c1	none
CCC(C)NC(=O)C1CCCN(c2nc(C)cc(OC)n2)C1 (configuration not stated)	none
CCOC(=O)C(=CNc1ccc(NC2=NCC(C)(C)S2)cc1)C(=O)OCC	ELG1 repair inh inconclusive
C=C(C)C(=O)OCCO	none (no result: BRCA1 expr act, Giardia kill, p53 reactivation, ELG1 repair inh)
Cc1ccc(NC(=O)c2cc(N3C(=O)C=CC3=O)ccc2N2CCOCC2)cc1	Gal4-VP16 FLuc 7.94µM, RORg inh 7.08µM
Cc1cc(C)cc(Oc2cc(NC(=O)c3cn(C)nc3C)cc([N+](=O)[O-])c2)c1	Gal4-VP16 FLuc 7.94µM, RORg inh inconclusive
Fc1ccc(/C=C\c2nccc3c2[nH]c2ccccc23)cc1	Gal4-VP16 FLuc inconclusive, RORg inh 1.78µM
O=C(O)c1ccc(NC(=S)NC2CCCCC2)cc1	none
CC(Oc1cccc(Cl)c1)C(=O)NNC(=O)c1cccnc1 (configuration not stated)	none (no result: Gal4-VP16 FLuc, RORg inh)
NC(=O)C(=O)NN=C1C2CC3CC(C2)CC1C3	none
CC1CN(S(=O)(=O)c2cc(C(=O)N(CCc3ccccc3)Cc3ccccc3)ccc2Cl)CC(C)O1 (configuration not stated)	ELG1 repair inh 23µM (no result: Gal4-VP16 FLuc, RORg inh)
COc1ccc(C(=O)NNC(=O)OC(C)(C)C)cc1	none
COCc1ccc(O)c2ncccc12	Gal4-VP16 FLuc 3.2µM, RORg inh 6.3µM, ELG1 repair inh inconclusive
COc1ccc(C(=O)Nc2ccc(SC(F)F)cc2)cc1	BRCA1 expr act 1.26µM, p53 reactivation inconclusive, RORg inh inconclusive, ELG1 repair inh inconclusive
Cc1cccc(NC(=O)c2ccc3nccnc3c2)n1	BRCA1 expr act 13µM, ELG1 repair inh inconclusive
OCCN1CCN(C(c2cccs2)c2ccc3cccnc3c2O)CC1 (configuration not stated)	Gal4-VP16 FLuc 11µM, RORg inh 11µM (no result: BRCA1 expr act, Giardia kill)
COc1ccc(S(=O)(=O)NCc2ccncc2)cc1NC(=O)c1ccccc1	none (no result: Gal4-VP16 FLuc, RORg inh)
CC(=O)c1cccc(NC(=O)CSc2nc(C3CC3)nc3ccccc23)c1	none
CC(Oc1ccc(Br)cc1)c1nc2c3ccccc3nc(=S)n2[nH]1 (configuration not stated)	Gal4-VP16 FLuc 1.26µM, RORg inh 0.282µM, ELG1 repair inh inconclusive
c1ccc2c(c1)Cc1cc3ccccc3nc1-2	BRCA1 expr act inconclusive, Gal4-VP16 FLuc inconclusive, RORg inh 11µM!, ELG1 repair inh inconclusive (no result: p53 reactivation)
COc1cc(-c2n[nH]c(=S)n2-c2ccccc2C(F)(F)F)cc(OC)c1OC	RORg inh inconclusive, ELG1 repair inh inconclusive
CC1CCc2c(sc(Nc3nc4c(F)cccc4s3)c2C(N)=O)C1 (configuration not stated)	Gal4-VP16 FLuc 5µM, RORg inh 5.6µM, ELG1 repair inh inconclusive
O=C(NCc1ccccc1F)C(=O)NCC1OCCCN1S(=O)(=O)c1cccs1 (configuration not stated)	none
COc1cc(C(=S)N2CCOCC2)ccc1OS(=O)(=O)c1ccc(NC(C)=O)cc1	ELG1 repair inh 12µM
Cc1nnc(NC(=O)c2ccc(S(=O)(=O)N(C)Cc3ccccc3)cc2)o1	Gal4-VP16 FLuc 0.56µM, Giardia kill inconclusive, RORg inh 0.2µM
CCN1CCCc2cc(CN(CCN3CCOCC3)C(=S)Nc3cccc(Cl)c3)ccc21	RORg inh 7.1µM
Cn1c(C(=O)NCCC2=CCCCC2)cc2c(=O)n3ccccc3nc21	BRCA1 expr act 11µM, ELG1 repair inh inconclusive (no result: Gal4-VP16 FLuc)
